From PubChem BioAssay (NCI)
The panel holds about 83,000 compounds, 20% with a hit somewhere; the sample as a whole holds those more often.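 96-well plates, one dose, 48 hours. Percent growth reported; active if below 10.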 The source made the active and inactive calls.

Experiments:
Assay in all cases: NCI-60 one-dose screen, 48 h (100 = growth as untreated, 0 = no growth, -100 = all killed)
Settings in all cases: 10 µM unless noted
SK-MEL-2 melanoma = system: SK-MEL-2 melanoma
EKVX NSCLC = system: EKVX NSCLC
SN12C renal = system: SN12C renal
UO-31 renal = system: UO-31 renal
TK-10 renal = system: TK-10 renal
CAKI-1 renal = system: CAKI-1 renal
CCRF-CEM leukemia = system: CCRF-CEM leukemia
MOLT-4 leukemia = system: MOLT-4 leukemia
A498 renal = system: A498 renal

Measured: growth

O=C1c2ccc3c4c(ccc(c24)C(=O)N1CCCNCc1ccccc1F)C(=O)N(CCCNCc1ccccc1F)C3=O
active: SK-MEL-2 melanoma -82.9% | EKVX NSCLC -56.5% | SN12C renal -75.7% | UO-31 renal -58% | TK-10 renal -85.8% | CAKI-1 renal -22.8% | CCRF-CEM leukemia -11.7% | MOLT-4 leukemia -28.9%

COc1ccccc1NS(=O)(=O)c1cccc(C(=O)Nc2ccc(Br)cc2)c1
inactive: SK-MEL-2 melanoma 57.7% | EKVX NSCLC 20.1% | SN12C renal 51.8% | UO-31 renal 27.3% | TK-10 renal 61.5% | CAKI-1 renal 27.5% | CCRF-CEM leukemia 40.1% | MOLT-4 leukemia 26.8%

c1ccc2c(-c3c[nH]c4ccccc34)c3c(cc2c1)[nH]c1ccccc13
inactive: SK-MEL-2 melanoma 50.6% | EKVX NSCLC 77.4% | SN12C renal 80.8% | UO-31 renal 58.3% | TK-10 renal 94.1% | CAKI-1 renal 63% | CCRF-CEM leukemia 43.9% | MOLT-4 leukemia 38.2%

CCNC(=O)Oc1ccc(/C(=C(\C)c2ccccc2)c2ccc(OCCN3CCCCC3)cc2)cc1
inactive: SK-MEL-2 melanoma 82.8% | EKVX NSCLC 82% | SN12C renal 65.2% | UO-31 renal 41.2% | TK-10 renal 83.3% | CAKI-1 renal 38.5% | CCRF-CEM leukemia 72.7% | MOLT-4 leukemia 51%

COc1cc(/C(C)=C(\c2ccc(Cl)cc2)c2ccc(OCCN(C)C)cc2)ccc1F
inactive: SK-MEL-2 melanoma 104% | EKVX NSCLC 81.2% | SN12C renal 73.8% | UO-31 renal 47.5% | TK-10 renal 72.1% | CCRF-CEM leukemia 49.5% | MOLT-4 leukemia 42.4%

CN(CCN(C)c1ccc(C(=N)N)cc1)c1ccc(C(=N)N)cc1
inactive: SK-MEL-2 melanoma 94.4% | EKVX NSCLC 94.4% | SN12C renal 74.3% | UO-31 renal 79.8% | TK-10 renal 115% | CAKI-1 renal 68.6% | A498 renal 71.4%
active: CCRF-CEM leukemia -72%
